{"source": "PubChem BioAssay AID1259422", "about": "(The Scripps Research Institute Molecular Screening Center, 2018)", "note": "Among all 640,000 compounds or so, about 9,300 (1.5%) were called active. Shown is part of a subset that was picked to be rich in actives. Values without a mark were called inactive. No stated cut-off is given here; in the data, active means inhibition above about 32%; inactive means the rest."}
{"assay": "TEAD-YAP interaction inhibition, primary screen, TEAD-YAP interaction inhibitor project, luminescence, HEK-TIYL cells (AID 1259422);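 further: 0% = median of test compound wells and 100% = reference inhibitor wells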", "conditions": "TEAD-Gal4/YAP UAS-luciferase luminescence, at 9.12 µM, active compounds read high"}
{"smiles": "CCCCC[n+]1ccc(-c2cc[n+](CCCCC)cc2)cc1", "inhibition": "56.5% (active)"}
{"smiles": "c1ccc2c(CCNC3CC4CCC3C4)c[nH]c2c1", "note": "(stereo not given)", "inhibition": "-1.36%"}
{"smiles": "Cc1ccc2nc(NC(=O)c3c(O)c4c(n(Cc5ccco5)c3=O)CCCC4)sc2c1", "inhibition": "-4.37%"}
{"smiles": "CN(C)P(=O)(c1cccc(C(=O)O)c1)N(C)C", "inhibition": "-4.89%"}
{"smiles": "c1ccc2c(c1)[I+]c1ccccc1-2", "inhibition": "60% (active)"}
{"smiles": "COc1cc(CN2CCN(C)CC2)ccc1O", "inhibition": "4.62%"}
{"smiles": "O=C(c1ccccc1)c1cc(Cl)ccc1N1C(=O)c2ccccc2C1=O", "inhibition": "-3.06%"}
{"smiles": "CCOC(=O)C1=C(N)Oc2n[nH]c(C)c2C12C(=O)Nc1ccc(Br)cc12", "note": "(stereo not given)", "inhibition": "4.72%"}
{"smiles": "COc1ccc(C(C[N+](=O)[O-])c2c(-c3ccccc3)[nH]c3ccccc23)cc1", "note": "(stereo not given)", "inhibition": "52.6% (active)"}
{"smiles": "C=C(C)CN(CC)C(C)Cc1ccc(OC)c(OC)c1", "note": "(stereo not given)", "inhibition": "-4.32%"}
{"smiles": "Cc1[nH]c2c(F)cccc2c1CCN", "inhibition": "1.82%"}
{"smiles": "O=C(Cc1ccc(F)cc1)N(Cc1ccco1)C1CCN(Cc2ccncc2)CC1", "inhibition": "-7.86%"}
{"smiles": "CC[n+]1c(/C=C/C=C2\\N(C)c3ccccc3C2(C)C)n(-c2ccccc2)c2ccc(Cl)cc21", "inhibition": "91.8% (active)"}
{"smiles": "CC(=O)Nc1cc([N+](=O)[O-])ccc1N1CCN(C)CC1", "inhibition": "-2.87%"}
{"smiles": "C=C1C[C@@H](c2ccccc2)N2CCC[C@H]2[C@H]1C", "inhibition": "-6.5%"}
{"smiles": "CN[C@@H]1C[C@H]2O[C@@](C)([C@@H]1OC)n1c3ccccc3c3c4c(c5c6ccccc6n2c5c31)C(=O)NC4", "inhibition": "102% (active)"}
{"smiles": "CCOC(=O)C1C2NC(=S)NC1(C)Oc1cc(OC)ccc12", "note": "(stereo not given)", "inhibition": "0.95%"}
{"smiles": "CCOc1ccc(C(Nc2ccccc2)P2(=S)OCC(C)(C)CO2)cc1", "note": "(stereo not given)", "inhibition": "5.04%"}
{"smiles": "COc1cc(/C=C2\\C(=O)NC(=O)N(c3ccccc3)C2=O)ccc1O", "inhibition": "11.5%"}
{"smiles": "O=C1NC(=S)NC(=O)C1=Cc1ccc(-c2ccccc2)o1", "inhibition": "1.36%"}
{"smiles": "Cc1ccc(NC(=O)C2C3c4ccccc4C(c4ccccc43)C2C(=O)O)cc1", "note": "(stereo not given)", "inhibition": "-0.29%"}
{"smiles": "COc1ccc2c(c1)c(C(=O)N1CCN(C)CC1)c(C)n2C", "inhibition": "-6.79%"}
{"smiles": "COc1ccc(-n2c(-c3ccccc3)nc3ccccc3c2=O)cc1", "inhibition": "1.69%"}
{"smiles": "CCC(=O)C1=C(C)OC(N)=C(C(=O)OC)C12C(=O)Nc1ccccc12", "note": "(stereo not given)", "inhibition": "3.18%"}
{"smiles": "Cc1cc2c(cc1Br)NC(=O)C2(c1c(O)n(C)c(=O)n(C)c1=O)C(C#N)C#N", "note": "(stereo not given)", "inhibition": "-14.6%"}
{"smiles": "CCCCCCOc1ccc(C=C2C(=O)NC(=S)NC2=O)cc1", "inhibition": "13%"}
{"smiles": "COc1ccc(C=C(C#N)C#N)c(C)c1C", "inhibition": "-13.8%"}
{"smiles": "C(=N\\N1CCCCC1)/c1c[nH]c2ccccc12", "inhibition": "4.68%"}
{"smiles": "CC1=CC(=Cc2sc3ccccc3[n+]2C)C=C(C)O1", "inhibition": "85.8% (active)"}
{"smiles": "C[C@@H]1C[C@H]2CC[C@H](O2)[C@H](C)C(=O)O[C@@H](C)C[C@@H]2CC[C@@H](O2)[C@@H](C)C(=O)O[C@H](C)C[C@H]2CC[C@H](O2)[C@H](C)C(=O)O[C@@H](C)C[C@@H]2CC[C@@H](O2)[C@@H](C)C(=O)O1", "inhibition": "94.6% (active)"}
{"smiles": "N#Cc1ccc(NC(=O)COC(=O)CCC2CCCC2)cc1Cl", "inhibition": "0.25%"}
{"smiles": "O=C1CC(=O)N(C2CCCCCC2)C(=O)N1", "inhibition": "-0.34%"}
{"smiles": "CCOc1cc2c(cc1C=C(C#N)C#N)OCO2", "inhibition": "-1.58%"}
{"smiles": "CCCCOc1ccccc1C1C(C#N)=C(N)Oc2c1c(=O)oc1ccccc21", "note": "(stereo not given)", "inhibition": "-0.47%"}
{"smiles": "N#C/C(=C\\c1cc2c(cc1Cl)OCO2)c1nn(CCO)c(N)c1C#N", "inhibition": "-18.8%"}
